Data from PubChem BioAssay AID1851 (National Center for Advancing Translational Sciences (NCATS), 2009).
“And” between values parts separate entries of the source, which are not always exact repeats. Identical values can stand only once. Hit rate of the full screen: of about 16,000 compounds, about 5,800 (36%) were called active. Roughly 23% stayed inconclusive and do not appear here. Calls come from the whole dose curve; as a rule, active = well fitted curve in the direction sought with a large enough effect; inconclusive = small, poorly fitted or top-dose-only effect, or effect the other way; inactive = no such curve, though single readings can be large or run the other way. This is one part of the list. Some compounds were tested as several samples or in several runs, with calls that do not always agree.

target: Cytochrome P450 2C19 (Homo sapiens) (UniProt P33261); assay: Cytochrome panel assay with activity outcomes; conditions: recombinant CYP, pro-luciferin dealkylation, luminescence, p450-cyp2c19; series mostly up to 57.1 µM
Sequence (P33261 whole entry, looked up): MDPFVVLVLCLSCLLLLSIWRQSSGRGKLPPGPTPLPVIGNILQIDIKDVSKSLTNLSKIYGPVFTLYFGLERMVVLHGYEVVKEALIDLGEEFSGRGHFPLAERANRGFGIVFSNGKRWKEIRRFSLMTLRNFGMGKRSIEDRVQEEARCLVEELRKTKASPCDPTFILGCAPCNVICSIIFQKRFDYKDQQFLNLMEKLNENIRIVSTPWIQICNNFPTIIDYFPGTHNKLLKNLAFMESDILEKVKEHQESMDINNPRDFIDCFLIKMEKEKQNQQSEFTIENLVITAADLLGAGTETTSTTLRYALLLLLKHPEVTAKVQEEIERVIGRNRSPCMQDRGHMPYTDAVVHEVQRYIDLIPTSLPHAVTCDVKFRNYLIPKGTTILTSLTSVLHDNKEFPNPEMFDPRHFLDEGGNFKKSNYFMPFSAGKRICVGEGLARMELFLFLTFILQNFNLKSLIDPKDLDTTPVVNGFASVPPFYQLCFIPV
% is set by controls: 0 for no effect and ±100 for the full control effect.

SMILES | AC50 | activity, negative = inhibition
CCCCCCCCn1cc(C(C)=O)c(=O)[nH]c1=O | 17.8 µM (active) | 
COc1cc(/C=N/NC(=O)c2cccs2)ccc1OCc1ccccc1 | 1.41 µM (active) | 
CCOc1ccc(-n2cc(C(=O)NCc3ccco3)c3cc(OC)c(OC)cc3c2=O)cc1 | inactive | 
CN1CCN(c2ncncc2-c2ccc(N(C)C)cc2)CC1 | 10 µM (active) | 
CC(C)OC(=O)C(C#N)c1nc2ccccc2nc1N1CCN(Cc2ccccc2)CC1 (configuration not stated) | 0.00562 µM (active) | 
S=C(NCc1ccccn1)Nc1cccc(Cl)c1 | 3.55 µM (active) | 
Cc1cccc(NC(=O)CCSc2nc(C)cc(C)n2)c1 | 4.47 µM (active) | 
O=C(Nc1ccc2ncccc2c1)Nc1ccc2ncccc2c1 |  | 14.5% [at 11.4 µM] (inactive)
CCOC(=O)c1[nH]c2ccc(OC)cc2c1NC(=O)c1ccc2c(c1)OCO2 | 7.08 µM (active) | 
C#CCN1C(C)=C(C(=O)OC)[C@@H](c2cccc([N+](=O)[O-])c2)C(C(=O)OCC)=C1C | 5.01 µM (active) | 
NCCCCCCNS(=O)(=O)c1cccc2ccccc12 | 1 µM (active) | 
CCn1c2ccc(Cl)cc2c2nc3ccccc3nc21 | 14.1 µM (active) | 
COc1ccccc1CN1CCC2(CC1)CCN(C(=O)c1cccn1C)CC2 | inactive | 
COc1ccc(C[N+](C)(C)N)cc1OC |  | 22.8% [at 11.4 µM] (inactive)
c1cc2c(cc1C(N1CCNCC1)N1CCNCC1)OCO2 |  | 14.2% [at 11.4 µM] (inactive)
O=C(O)c1cc2cc(Cl)ccc2oc1=O | inactive | 
O=C1C(C2=NC(C(=O)O)C3C(=O)N(c4ccc(Cl)cc4)C(=O)C23)=C(O)c2ccccc21 (configuration not stated) | inactive | 
O=c1c(-c2ccc(F)c(F)c2)nc2cncnc2n1C1CC1 | inactive | 
CCOc1cccc(CNCCNC(=O)c2nonc2N)c1 | 15.8 µM (active) | 
COc1ccc2nc(SCC(=O)c3ccco3)[nH]c2c1 | 14.1 µM (active) | 
Nc1nc(Br)c2c(F)cccc2c1-c1ccc(Cl)cc1 | 1.26 µM (active) | 
Nc1ccc(S(=O)(=O)NCc2nccs2)cc1 | 0.0794 µM (active) | 
CCCCc1ccc(NC(=S)NCc2cccs2)cc1 | 3.55 µM (active) | 
O=C1C[C@H]2C(=O)[C@@H]1[C@@H](C(=O)O)[C@H]2C(=O)O |  | -11.8% [at 11.4 µM] (inactive)
CCOc1ccc2nc(N3CCCCCC3)sc2c1 | 3.98 µM (active) | 

SMILES | AC50 | activity, negative = inhibition
CC(=O)Nc1ccc(N2CCCCC2)c(C(=O)Nc2cccc(C)c2)c1 | 20 µM (active) | 
Cc1cc(Br)cc(C)c1OCCCCN(C)C | inactive | 
O=C(CCCN1CC=C(n2c(=O)[nH]c3ccccc32)CC1)c1ccc(F)cc1 | inactive | 
CC(C)c1ccccc1-n1c(SCC(=O)N2CCN(c3ccccc3)CC2)nnc1-c1cccnc1 | 11.2 µM (active) | 
NOCC(=O)O | inactive | 
COc1ncc2nc(-c3cccs3)c(=O)n(C)c2n1 | inactive | 
CC1=CC(=O)N(c2cccc(C(F)(F)F)c2)C1c1ccc(Cl)cc1 (configuration not stated) | 2.24 µM (active) | 
Cc1nc2cnc(Oc3ccccc3)nc2n(C)c1=O | inactive | 
CCC(C)(C)n1nnnc1C(c1cc2cc3c(cc2[nH]c1=O)OCO3)N1CCCCC1 (configuration not stated) | 31.6 µM (active) | 
O=C(Nc1ccccc1)C(Cc1ccccc1)NC(=O)C12CC3CC(CC(C3)C1)C2 (configuration not stated) | inactive | 
COC(=O)c1cc2c(ccn2-c2ccc(F)cc2)n1CC(C)C | 3.16 µM (active) | 
NCCCCCCCCCCN | inactive | 
Cn1c(=S)c2[nH]c(SCCN3C(=O)c4ccccc4C3=O)nc2n(C)c1=O |  | 17.2% [at 11.4 µM] (inactive)
CCN(CC)S(=O)(=O)c1cccc(C(=O)N[C@H](C(=O)OCC(=O)NC(=O)NC)C(C)C)c1 | 7.94 µM (active) | 
CCC(=O)n1nc(-c2ccc(OC)cc2)nc1N | 10 µM (active) | 
COCOc1ccc(Br)cc1C(=O)[C@H]1O[C@H]1c1cccc(OC)c1 | 0.0631 µM (active) | 
O=C(N/C(=C/c1cccs1)c1nc2ccccc2[nH]1)c1ccccc1 | inactive | 
Cc1cc(NC(=O)CSc2nc3ccccc3c(=O)n2CCCC(=O)NCc2ccco2)n[nH]1 | 2.24 µM (active) | 
C#C[C@@]1(O)CC[C@@H]2[C@@H]3CCC4=CC(=O)CC[C@@H]4[C@H]3CC[C@]21C | 5.01 µM (active) | 
O=[N+]([O-])c1ccc(Cl)c(/C=N/N2CCN(Cc3ccccc3Cl)CC2)c1 | 3.98 µM (active) | 
CC(=O)O[C@]1(C(C)=O)CC[C@@H]2[C@@H]3C=C(C)C4=CC(=O)CC[C@@]4(C)[C@H]3CC[C@]21C |  | -8.41% [at 25.6 µM] (inactive)
N[C@@H](CCCP(=O)(O)O)C(=O)O | inactive | 
O=C(Cc1ccc2c(c1)CCCC2)Nc1ccccc1Br | 3.55 µM (active) | 
Cc1ccc(S(=O)(=O)N[C@H](C(=O)O)C(C)C)cc1 |  | 4% [at 11.4 µM] (inactive)
Cc1noc(C)c1-c1ccc2ncnc(NC3CCNCC3)c2c1 | 15.8 µM (active) | 

SMILES | AC50 | activity, negative = inhibition
O=[N+]([O-])c1cccc(-c2nc(-c3ccncc3)no2)c1 | 0.891 µM (active) | 
NCC(=O)Nc1ccccc1 |  | -29.3% [at 11.4 µM] (inactive)
O=C(c1cnccn1)N1CCC[C@@]2(CCN(C(c3ccccc3)c3ccccc3)C2)C1 | inactive | 
CCN1C(=O)C=CC1=O | inactive | 
C[C@@]12CC3CC(N)(C1)C[C@@](C)(C3)C2 | inactive | 
CC(=O)c1ccc(-n2nnnc2SCC(=O)Nc2cccc(NC(=O)c3ccco3)c2)cc1 | 3.16 µM (active) | 
CNCCC=C1c2ccccc2CCc2ccccc21 | inactive | 
CN(C)c1nc2c(c(=O)[nH]c(=O)n2C)n1Cc1ccccc1Br | inactive | 
COc1ccc(S(=O)(=O)N2CC3C4C=CC(C4)C3C2)cc1 (configuration not stated) | 0.891 µM (active) | 
Cc1ccc(/C=C2\OC(=O)c3ccccc32)cc1 | 8.91 µM (active) | 
COc1cccc(C(=O)/C=C/c2ccc(SC)cc2)c1 | 0.631 µM (active) | 
CCCCSc1ccc2nc(-c3ccc(C#N)cc3)cn2c1 | 4.47 µM (active) | 
O=C(ON=C1CCN(S(=O)(=O)c2ccccc2)CC1)c1ccccc1 | inactive | 
COCCn1c(=O)c(-c2cccc(C#N)c2)nc2cnc(N(C)C)nc21 | inactive | 
Cc1ccc(OC[C@H](O)[C@H](C)NC(C)C)c2c1CCC2 | inactive | 
C#CCCCO/N=C1/C[C@@H](O)[C@@H](O)[C@@H]2[C@@H]3C(=O)N(CC)C(=O)[C@H]3CC[C@@H]12 |  | -28.6% [at 11.4 µM] (inactive)
c1cnc(N2CCN(Cc3ccc4c(c3)OCO4)CC2)nc1 | 2 µM (active) and 631 nM (active) and inactive | 
COC(=O)C/C=C\[C@H](C)[C@H](CO)NS(=O)(=O)c1ccc(C)cc1 |  | 44.8% [at 11.4 µM] (inactive)
COC(=O)Cn1c(=O)c2c(nc(Br)n2Cc2ccccc2Cl)n(C)c1=O | 0.891 µM (active) | 
CC(=O)N1CCc2cc(Br)cc(S(=O)(=O)N3CCN(C(=O)c4ccco4)CC3)c21 | 4.47 µM (active) | 
O=C(N[C@@H](c1ccccc1)[C@@H]1C[C@H]1C(=O)O)OCc1ccccc1 | inactive | 
COc1ccc(C(N)=O)cc1NC(=O)c1cccc(F)c1 | inactive | 
CN1C(=O)/C(=N\OC(=O)c2cccc3ccccc23)c2ccccc21 | 8.91 µM (active) | 
CN1CCN(CC(O)c2ccccc2)CC1 (configuration not stated) | inactive | 
Nc1ccccc1CCCC(=O)O |  | -13.9% [at 11.4 µM] (inactive)

SMILES | AC50 | activity, negative = inhibition
Nc1ccc(N2C(=O)c3ccccc3C2=O)c(Cl)c1 | inactive | 
CC(C)(Oc1ccc([C@@H]2CC2(Cl)Cl)cc1)C(=O)O | inactive | 
Cc1cc(C)nc(Nc2n[nH]c(COc3cccc4ccccc34)n2)n1 | inactive | 
O=C(NCCN1CCOCC1)c1csc2c1CCCCC2 | 28.2 µM (active) | 
Cc1cccc(C(=O)NCN2CCN(c3ccccc3C#N)CC2)c1 | inactive | 
COC(=O)[C@H]1C[C@@H]1[C@H](NC(=O)OCc1ccccc1)c1ccccc1 | 3.16 µM (active) | 
COc1cccc(-c2nc(NCCc3c[nH]c4ccc(OC)cc34)c3ccccc3n2)c1 | 1.58 µM (active) | 
COC(=O)c1ccc(N2CCN(c3ccccc3)CC2)c(NC(=O)C2CC2)c1 | inactive | 
CC(C)[C@H]1C(=O)C(C(N)=O)=C(O)[C@]2(O)C(=O)C3=C(O)c4c(O)ccc(N(C)C)c4C[C@H]3C[C@@H]12 | inactive | 
C=C[C@]1(C)C[C@H](OC(=O)CO)[C@]2(C)C3C(=O)CC[C@]3(CC[C@H]2C)[C@H](C)[C@H]1O (some centres not stated) |  | -15.4% [at 11.4 µM] (inactive)
C[C@@H](C(=O)O)c1ccc(C(=O)c2cccs2)cc1 |  | -23.7% [at 25.6 µM] (inactive)
CCOC(=O)c1oc2ccccc2c1NC(=O)c1ccc2c(c1)OCO2 | 2.82 µM (active) | 
CCNc1ncc2nc(-c3ccc(F)cc3)c(=O)n(C[C@H]3CCCO3)c2n1 | inactive | 
N#C/C(=C\Nc1ccccn1)C(=O)C1CC1 |  | -23.3% [at 11.4 µM] (inactive)
COc1ccc(NC(=O)N2CC[C@@]3(CCCN(S(C)(=O)=O)C3)C2)cc1 | inactive | 
COc1ccc2cc3cc(C(=O)NCCN4CCN(c5ccccc5F)CC4)oc3nc2c1 | 28.2 µM (active) | 
Cc1cccc(NC(=O)c2cccc(N3C(=O)C4C5CCC(C5)C4C3=O)c2)c1C (configuration not stated) | inactive | 
Oc1ccc(Cn2cc[nH]c2=S)cc1 | inactive | 
CN1CCN(c2nc(-c3ccccc3)cc(C(F)(F)F)n2)CC1 | 8.91 µM (active) | 
Cc1ccc(S(=O)(=O)NC(=O)Nc2ncn[nH]2)cc1 |  | 37.1% [at 11.4 µM] (inactive)
O=C(CN(CC1CCCO1)C(=O)CNS(=O)(=O)c1ccc(Cl)cc1)NCCc1ccccc1 (configuration not stated) | 31.6 µM (active) | 
OC(COCC1COc2ccccc2O1)CN1CCN(c2ccccc2F)CC1 (configuration not stated) | 28.2 µM (active) | 
